The results in this text go back to PubChem BioAssay (NCI).

The structures appear in SMILES notation. About 79,000 compounds went through this panel and 15% of them were active in at least one assay; those are over-represented in the sample as a whole. Unmarked numbers belong to inactive results. The source made the active and inactive calls. Cut-off read from the data, not from the text of the source: active = growth inhibition above about 70%; inactive = the rest.

Assay [1] in a line: NCI Yeast Anticancer Drug Screen. Data for the rad50 strain (AID 155).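 Note: 0% = growth of vehicle-only cultures of the same strain.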 The note with it: S. cerevisiae rad50 strain growth inhibition, hits give high values. Put shortly:
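A DNA repair-deficient yeast mutant serves as the test organism; compound-induced growth inhibition is calculated against vehicle-treated cells.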

Assay [2] is described as follows: NCI Yeast Anticancer Drug Screen. Data for the mec2-1 strain (AID 157). As to conditions: S. cerevisiae mec2-1 strain, hits give high values. Put shortly:
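mec2-1 yeast strain, carrying an alteration in DNA damage repair or cell cycle control, was exposed to compounds; growth inhibition was measured relative to vehicle-treated controls.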

Assay [3] in a line: NCI Yeast Anticancer Drug Screen. Data for the sgs1 mgt1 strain (AID 161).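 Note: 0% = growth of cultures given vehicle only.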 As to conditions: S. cerevisiae sgs1 mgt1 strain, hits give high values. Put shortly: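 This yeast growth screen uses a strain with defined DNA-repair lesions; compound-treated growth is compared with vehicle-treated growth.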
The nature of assay [4]: NCI Yeast Anticancer Drug Screen. Data for the cln2 rad14 strain (AID 165).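 Note: 0% = growth equal to vehicle treated cultures.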 As to conditions: S. cerevisiae cln2 rad14 strain, hits give high values. Put shortly: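 Yeast carrying cln2 and rad14 alterations (cell cycle control and DNA damage repair) were exposed to compounds. Growth inhibition was measured against vehicle-treated controls.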
The nature of assay [5]: NCI Yeast Anticancer Drug Screen. Data for the bub3 strain (AID 167). As to conditions: S. cerevisiae bub3 mutant strain, hits give high values. Put shortly: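 Inhibition values come from growth of compound-treated mutant yeast normalised to vehicle-treated controls.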
Assay [6] in a line: NCI Yeast Anticancer Drug Screen. Data for the mlh1 rad18 strain (AID 175). As to conditions: S. cerevisiae mlh1 rad18 strain growth inhibition, hits give high values. In outline: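 Growth inhibition of the yeast strain was measured after compound exposure and expressed relative to vehicle-treated controls. The strain carries defined defects in DNA damage repair.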
Setting [7] is: at 5.0 µM (retest, dose inferred, filed as 0.5).
Where [8] appears, read: at 50.0 µM (retest, dose inferred, filed as 5.0).

On to `Oc1cc(F)cc2cccnc12`, for which the growth inhibition was 43% in assay [1] (setting [7]); 92% (active) in assay [1] (setting [8]); 92.3% (active) in assay [1] (at 50.0 µM); 46% in assay [2] (setting [7]); 91% (active) in assay [2] (setting [8]); 94.3% (active) in assay [2] (at 50.0 µM). For the same compound, the growth inhibition in assay [3] (setting [7]) is 99% (active); in assay [3] (setting [8]), 99% (active); in assay [3] (at 50.0 µM) it was 94.1% (active); in assay [4] (setting [7]), 88% (active); in assay [4] (setting [8]) it was 100% (active); in assay [4] (at 50.0 µM) it was 92.5% (active). Moreover, the growth inhibition in assay [5] (setting [7]) is 100% (active); in assay [5] (setting [8]) it was 100% (active); in assay [5] (at 50.0 µM), 93.3% (active); in assay [6] (setting [7]), 42%; in assay [6] (setting [8]), 99% (active); in assay [6] (at 50.0 µM), 91.3% (active).

In the case of `O=C(NCCl)Nc1ccccc1`, the growth inhibition in assay [1] (setting [7]) was -3%; in assay [1] (setting [8]) it was 62%; in assay [1] (at 50.0 µM), 57.7%; in assay [2] (setting [7]) it was 5%; in assay [2] (setting [8]), 82% (active); in assay [2] (at 50.0 µM), 62.8%. The growth inhibition in assay [3] (setting [7]) was 8%; in assay [3] (setting [8]), 86% (active); in assay [3] (at 50.0 µM), 67.9%; in assay [4] (setting [7]), 1%; in assay [4] (setting [8]), 65%; in assay [4] (at 50.0 µM), 17.9%. In addition, the growth inhibition in assay [5] (setting [7]) is 6%; in assay [5] (setting [8]) it was 79% (active); in assay [5] (at 50.0 µM) it was 67.5%; in assay [6] (setting [7]) it was 6%; in assay [6] (setting [8]), 83% (active); in assay [6] (at 50.0 µM), 66%.

For `CC(CN(C)C)C(/C=C/c1ccc(Cl)c(Cl)c1)=N\Nc1ccccc1` (configuration not stated), the growth inhibition in assay [1] (setting [7]) was 2%; in assay [1] (setting [8]) it was 96% (active); in assay [1] (at 50.0 µM), 54.1%; in assay [2] (setting [7]), -3%; in assay [2] (setting [8]) it was 98% (active); in assay [2] (at 50.0 µM), 98.7% (active). Moreover, the growth inhibition is 3% in assay [3] (setting [7]); 99% (active) in assay [3] (setting [8]); 49.3% in assay [3] (at 50.0 µM); 3% in assay [4] (setting [7]); 96% (active) in assay [4] (setting [8]); 47.1% in assay [4] (at 50.0 µM). For the same compound, the growth inhibition in assay [5] (setting [7]) was -1%; in assay [5] (setting [8]), 91% (active); in assay [5] (at 50.0 µM), 88.4% (active); in assay [6] (setting [7]), 9%; in assay [6] (setting [8]), 96% (active); in assay [6] (at 50.0 µM), 64.6%.

Take `CCc1[nH]c2ccccc2c1C(c1c(CC)[nH]c2ccccc12)C1CCCCC1=O` (configuration not stated): the growth inhibition in assay [1] (setting [7]) is 1%; in assay [1] (setting [8]), 91% (active); in assay [1] (at 50.0 µM), 93.2% (active); in assay [2] (setting [7]) it was -8%; in assay [2] (setting [8]), 97% (active); in assay [2] (at 50.0 µM) it was 88.8% (active). For the same compound, the growth inhibition in assay [3] (setting [7]) is -10%; in assay [3] (setting [8]), 96% (active); in assay [3] (at 50.0 µM), 92.2% (active); in assay [4] (setting [7]), 0%; in assay [4] (setting [8]) it was 95% (active); in assay [4] (at 50.0 µM), 95.2% (active). The growth inhibition in assay [5] (setting [7]) is 0%; in assay [5] (setting [8]), 95% (active); in assay [5] (at 50.0 µM), 79.8% (active); in assay [6] (setting [7]), -9%; in assay [6] (setting [8]) it was 97% (active); in assay [6] (at 50.0 µM), 95.6% (active).

Regarding `O=S(=O)(Nc1cccc(C2=NCCN2)c1)c1ccc2c(S(=O)(=O)Nc3cccc(C4=NCCN4)c3)cccc2c1`, the growth inhibition in assay [1] (setting [7]) is -3%; in assay [1] (setting [8]) it was 9%; in assay [1] (at 50.0 µM) it was 82.5% (active); in assay [2] (setting [7]), 6%; in assay [2] (setting [8]), 2%; in assay [2] (at 50.0 µM), 9.45%. Besides, the growth inhibition in assay [3] (setting [7]) is -5%; in assay [3] (setting [8]), 2%; in assay [3] (at 50.0 µM), 88.3% (active); in assay [4] (setting [7]), -1%; in assay [4] (setting [8]), 6%; in assay [4] (at 50.0 µM), 13.6%. For the same compound, the growth inhibition was -7% in assay [5] (setting [7]); -12% in assay [5] (setting [8]); 4.8% in assay [5] (at 50.0 µM); -2% in assay [6] (setting [7]); 3% in assay [6] (setting [8]); 78.2% (active) in assay [6] (at 50.0 µM).

On to `CNc1ccc(N=O)cc1`, for which the growth inhibition in assay [1] (setting [7]) was -1%; in assay [1] (setting [8]) it was 90% (active); in assay [1] (at 50.0 µM), 87.8% (active); in assay [2] (setting [7]), 27%; in assay [2] (setting [8]) it was 99% (active); in assay [2] (at 50.0 µM), 90.8% (active). In addition, the growth inhibition in assay [3] (setting [7]) was 5%; in assay [3] (setting [8]) it was 57%; in assay [3] (at 50.0 µM), 89% (active); in assay [4] (setting [7]), 19%; in assay [4] (setting [8]) it was 81% (active); in assay [4] (at 50.0 µM), 74.7% (active). Also, the growth inhibition in assay [5] (setting [7]) is 25%; in assay [5] (setting [8]) it was 98% (active); in assay [5] (at 50.0 µM) it was 89.2% (active); in assay [6] (setting [7]) it was 19%; in assay [6] (setting [8]), 98% (active); in assay [6] (at 50.0 µM), 87.6% (active).

In the case of `O=S(=O)(Nc1nccs1)c1ccc(N=Cc2cn(Cc3ccccc3)c3ccccc23)cc1`, the growth inhibition was 3% in assay [1] (setting [7]); 53% in assay [1] (setting [8]); 82.3% (active) in assay [1] (at 50.0 µM); -3% in assay [2] (setting [7]); 7% in assay [2] (setting [8]); 36.4% in assay [2] (at 50.0 µM). Besides, the growth inhibition in assay [3] (setting [7]) is 3%; in assay [3] (setting [8]), 57%; in assay [3] (at 50.0 µM) it was 85.9% (active); in assay [4] (setting [7]) it was 9%; in assay [4] (setting [8]) it was 11%; in assay [4] (at 50.0 µM) it was 27.4%. For the same compound, the growth inhibition was 1% in assay [5] (setting [7]); 8% in assay [5] (setting [8]); 9.5% in assay [5] (at 50.0 µM); 5% in assay [6] (setting [7]); 38% in assay [6] (setting [8]); 52.4% in assay [6] (at 50.0 µM).

Turning to `CC1=C(\C=C/C(C)=N/N=C(C)\C=C\C2=C(C)CCCC2(C)C)C(C)(C)CCC1`, the growth inhibition was 3% in assay [1] (setting [7]); 31% in assay [1] (setting [8]); 70.8% (active) in assay [1] (at 50.0 µM); 9% in assay [2] (setting [7]); 52% in assay [2] (setting [8]); 28.7% in assay [2] (at 50.0 µM). Besides, the growth inhibition was 27% in assay [3] (setting [7]); 51% in assay [3] (setting [8]); 71% (active) in assay [3] (at 50.0 µM); 3% in assay [4] (setting [7]); 7% in assay [4] (setting [8]); 28.2% in assay [4] (at 50.0 µM). For the same compound, the growth inhibition is -2% in assay [5] (setting [7]); 4% in assay [5] (setting [8]); 23.7% in assay [5] (at 50.0 µM); 24% in assay [6] (setting [7]); 49% in assay [6] (setting [8]); 44.2% in assay [6] (at 50.0 µM).

Consider `O=C(NCCCl)Nc1c2ccccc2nc2ccccc12`, for which the growth inhibition is 15% in assay [1] (setting [7]); 65% in assay [1] (setting [8]); 72% (active) in assay [1] (at 50.0 µM); 8% in assay [2] (setting [7]); 39% in assay [2] (setting [8]); 41% in assay [2] (at 50.0 µM). Moreover, the growth inhibition in assay [3] (setting [7]) is 4%; in assay [3] (setting [8]), 23%; in assay [3] (at 50.0 µM), 24.5%; in assay [4] (setting [7]), 16%; in assay [4] (setting [8]) it was 23%; in assay [4] (at 50.0 µM), 31.4%. Also, the growth inhibition in assay [5] (setting [7]) was -1%; in assay [5] (setting [8]), 19%; in assay [5] (at 50.0 µM), 34.9%; in assay [6] (setting [7]) it was 9%; in assay [6] (setting [8]), 41%; in assay [6] (at 50.0 µM), 37%.
